Experimental findings from PubChem BioAssay (Tox21) are described below.

The nature of assay [1]: Nuclear factor erythroid 2-related factor 2/antioxidant responsive element (Nrf2/ARE) small molecule agonists: qHTS cell viability counter screen in human keratinocytes (AID 1919968; active = well fitted curve in the direction sought with a large enough effect in the repeat runs; an effect the other way counts as inactive or inconclusive; note: nearly all actives have a fitted effect of over 55% in size). Put shortly: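 In human HaCaT keratinocytes stably expressing an ARE-driven luciferase, compound exposure lasted 23 h at 37 C under 5% CO2. Viable cells are quantified with a protease-based fluorogenic reagent (CellTiter-Fluor) read 1 h after addition.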
In general terms: Quantitative high-throughput screening tests each substance at several concentrations.

In assay [2] the target is KiSS-1 receptor (Homo sapiens) (UniProt Q969F8). Nature of the assay: Human kisspeptin (KISS1R) small molecule agonists, calcium flux assay in KISS1R-HEK293 cells (AID 1920064; active = well fitted curve in the direction sought with a large enough effect in the repeat runs; an effect the other way counts as inactive or inconclusive). Put shortly: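 Concentration-response testing used 15 concentrations in triplicate on human KISS1R-expressing HEK293 cells. Calcium-dependent fluorescence (Ex/Em 480/540) was followed kinetically for 3 min after compound transfer.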
Background: Calcium flux is commonly read through the fluorescence of an indicator in the cells.

Assay [3] is described as follows: G protein-coupled receptor (GPCR) small molecule agonists, calcium flux assay: HEK293 wild type cell line counter screen (AID 1920065). Put shortly:
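Fluorescence intensity signals activation. After overnight (18 h) culture and a 1 h calcium dye load at 37 C, compounds are added by pin tool and the plate read at 480/540 nm for 3 min in 1 s steps.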

Assay [4] is described as follows: p53 small molecule agonists, cell-based qHTS assay with human liver microsomes: qHTS cell viability counter screen (AID 1963579). Note: nearly all actives have a fitted effect of over 45% in size. Put shortly: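 After the 460/530 nm beta-lactamase read, CellTiter-Glo was added to the same wells and luminescence measured after 30 min at room temperature, giving viability of p53RE-bla cells treated 16 h with compounds plus microsomes and NADPH.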

The nature of assay [5]: p53 small molecule agonists, cell-based qHTS assay with rat liver microsomes: qHTS cell viability counter screen (AID 1963580). Note: nearly all actives have a fitted effect of over 45% in size. Put shortly: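 Luminescent ATP readout (CellTiter-Glo, 30 min at room temperature) reports viability of p53RE-bla HCT-116 cells after 16 h at 37 C with test compounds under metabolic activation by rat liver microsomes and NADPH at 0.5 mg/mL final each.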

Assay [6] can be described thus: p53 small molecule agonists, cell-based qHTS assay: qHTS cell viability counter screen (AID 1963581). Note: nearly all actives have a fitted effect of over 45% in size. Put shortly: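 Luminescence from CellTiter-Glo, reflecting ATP content, serves as the cytotoxicity measure; it is taken after the 2 h reporter substrate step in HCT-116 p53RE-bla cells dosed for 16 h at 37 C.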
The nature of assay [7]: p53 small molecule agonists, cell-based qHTS assay (AID 1963582; active = well fitted activation curve with a large enough effect in the signal ratio in the repeat runs, not every such curve was filed as active; the % refers to the signal ratio). Put shortly:
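After plating, p53RE-bla cells sat 5 h in the incubator; compounds or DMSO vehicle were pinned in; a 16 h incubation at 37 C followed; FRET substrate was added and, 2 h later at RT, fluorescence was measured.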

Assay [8] deals with 5-hydroxytryptamine receptor 2A (Homo sapiens) (UniProt P28223). Nature of the assay: 5-hydroxytryptamine receptor 2A (HTR2A) small molecule antagonists, cell-based qHTS assay (AID 1963586). Note: nearly all actives have a fitted effect of over 45% in size. Note: potency is the fitted concentration of half-maximal effect. Put shortly:
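CHO cells stably expressing human HTR2A were plated for 18 h at 37 C, then loaded with calcium dye for 1 h. Compounds were preincubated 5 min at room temperature before DOI (4 nM solution) was added. Kinetic fluorescence was read for 3 min.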

Assay [9] shares this target. The experiment in a line: 5-hydroxytryptamine receptor 2A (HTR2A) small molecule agonists, cell-based qHTS assay (AID 1963587). Note: nearly all actives have a fitted effect of over 30% in size. Put shortly:
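HTR2A-CHO cells, plated 18 h at 37 C/5% CO2, dye-loaded 1 h at 37 C; compounds in DMSO added by pin tool (agonist mode). Intracellular calcium flux read as kinetic fluorescence on FDSS over 2 min at 1 s intervals.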

In assay [10] the target is Muscarinic acetylcholine receptor M1 (Homo sapiens) (UniProt P11229). Nature of the assay: Cholinergic receptor muscarinic 1 (CHRM1) small molecule antagonists, cell-based qHTS assay (AID 1963588). Note: nearly all actives have a fitted effect of over 40% in size. Note: potency is the fitted concentration of half-maximal effect. Put shortly: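 Compounds were tested at 15 concentrations in three independent runs. Dye-loaded CHRM1-CHO cells were exposed 5 min at room temperature before stimulation by acetylcholine added at 50nM. Intracellular calcium was read kinetically on FDSS for 3 min.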

The target is the same in assay [11]. Nature of the assay: Cholinergic receptor muscarinic 1 (CHRM1) small molecule agonists, cell-based qHTS assay (AID 1963589). Note: nearly all actives have a fitted effect of over 35% in size. Put shortly:
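Fluorescent calcium dye reports M1 activation in stably transfected CHO cells. Compounds, 15 concentrations, added after 1 h dye loading at 37 C; kinetic reading at 1 sec intervals.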

Assay [12] in a line: cAMP Responsive Elements (CRE) small molecule antagonists, cell-based qHTS assay (AID 1963591; active = well fitted inhibition curve with a large enough effect in the signal ratio in the repeat runs, not every such curve was filed as active; the % refers to the signal ratio). Put shortly:
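Stimulation used NKH477 at a final 0.25 uM for 3 h in compound-treated CRE-bla HEK293T cells, seeded 18 h beforehand. Reporter activity was measured with LiveBLAzer B/G FRET substrate after 2 h at room temperature.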

Assay [13] addresses Beta-2 adrenergic receptor (Homo sapiens) (UniProt P07550). Nature of the assay: Adrenergic beta2 receptor (ADRB2) small molecule antagonists, cell-based qHTS assay (AID 1963592). Note: series mostly up to about 92 µM; nearly all actives have a fitted effect of over 50% in size. Put shortly: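 Assay format: CHO-ADRB2 cells, 18-20hr seeding at 37C/5% CO2, then compound plus 1nM isoproterenol agonist mix for 0.5hr RT. Homogeneous time-resolved fluorescence cAMP detection after 1hr, expressed as 665/615 nm ratio.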

For assay [14] the target is unchanged. The experiment in a line: Adrenergic beta2 receptor (ADRB2) small molecule agonists, cell-based qHTS assay (AID 1963593).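 Note: CHO cells stably overexpressing human ADRB2.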 Put shortly: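 CHO cells stably over-expressing ADRB2 were plated overnight at 37C, then dosed with compounds plus a stimulation mix containing 100uM IBMX and 25uM Ro-20-1724 for 0.5hr at room temperature. cAMP was measured by HTRF competition, 1hr.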

The target of assay [15] is D(2) dopamine receptor (Homo sapiens) (UniProt P14416). Nature of the assay: Dopamine D2 receptor (DRD2) small molecule agonists, cell-based qHTS assay (AID 1963594). Note: nearly all actives have a fitted effect of over 35% in size. Put shortly: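 HEK293 cells stably expressing DRD2 were cultured 24 h at 37 C, then given Ro20-1724 (0.1 mM final) and compounds for 10 min at room temperature. NKH477 (200nM) was then added for 30 min. cAMP was read by HTRF.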

For assay [16] the target is unchanged. The experiment in a line: Dopamine D2 receptor (DRD2) small molecule antagonists, cell-based qHTS assay (AID 1963595; active = well fitted inhibition curve with a large enough effect in the signal ratio in the repeat runs, with a control signal flat; the % refers to the signal ratio). Put shortly: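 Stable D2 receptor HEK293 line, 24 h after seeding. Compound preincubated 10 min, then quinpirole (12 nM) with forskolin analogue NKH477 (200 nM), 30 min, room temperature. Detection by time-resolved FRET of cAMP.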
Assay [17] is described as follows: cAMP Responsive Elements (CRE) small molecule agonists, cell-based qHTS assay (AID 1963590). Put shortly:
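Compound exposure lasted 3 h at 37 C/5% CO2 in CRE-bla HEK 293T cells grown in assay medium with 10% dialyzed FBS and 25 mM HEPES. Reporter signal came from LiveBLAzer B/G FRET substrate, 2 h, room temperature.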

Assay [18] can be described thus: p53 small molecule agonists, cell-based qHTS assay with human liver microsomes (AID 1963577).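 Note: p53 response element beta-lactamase reporter cells with liver microsomes plus NADPH.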 Put shortly:
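Steps: plate p53RE-bla cells, incubate 5 h at 37 C; add compound in DMSO; add microsomes (0.5 mg/mL final) and NADPH (0.5 mg/mL final); incubate 16 h at 37 C; add LiveBLAzer, 2 h RT; read fluorescence.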

Assay [19] is described as follows: p53 small molecule agonists, cell-based qHTS assay with rat liver microsomes (AID 1963578). Put shortly:
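Metabolic activation is supplied by rat liver microsomes with NADPH (each 0.5 mg/mL final). p53RE-bla cells incubate with compound 16 h at 37 C; reporter activity is measured by LiveBLAzer fluorescence.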

Molecules are shown by their SMILES. Records with an inconclusive call do not appear. Calls of active or inactive are those of the source. Unless noted, calls come from the whole dose curve.

Sequence of KiSS-1 receptor (Homo sapiens) (Q969F8 whole entry, looked up): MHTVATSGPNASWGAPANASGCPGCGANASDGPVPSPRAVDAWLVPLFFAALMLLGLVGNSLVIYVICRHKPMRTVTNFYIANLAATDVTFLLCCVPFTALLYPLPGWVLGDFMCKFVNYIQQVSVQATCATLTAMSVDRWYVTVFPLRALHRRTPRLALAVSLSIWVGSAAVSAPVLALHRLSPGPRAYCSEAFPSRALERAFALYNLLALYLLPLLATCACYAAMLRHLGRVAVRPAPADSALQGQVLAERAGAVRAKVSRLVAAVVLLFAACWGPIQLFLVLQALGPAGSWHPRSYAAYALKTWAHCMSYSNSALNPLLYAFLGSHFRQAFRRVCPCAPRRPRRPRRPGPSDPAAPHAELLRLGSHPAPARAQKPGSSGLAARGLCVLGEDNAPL
Sequence of D(2) dopamine receptor (Homo sapiens) (P14416 whole entry, looked up): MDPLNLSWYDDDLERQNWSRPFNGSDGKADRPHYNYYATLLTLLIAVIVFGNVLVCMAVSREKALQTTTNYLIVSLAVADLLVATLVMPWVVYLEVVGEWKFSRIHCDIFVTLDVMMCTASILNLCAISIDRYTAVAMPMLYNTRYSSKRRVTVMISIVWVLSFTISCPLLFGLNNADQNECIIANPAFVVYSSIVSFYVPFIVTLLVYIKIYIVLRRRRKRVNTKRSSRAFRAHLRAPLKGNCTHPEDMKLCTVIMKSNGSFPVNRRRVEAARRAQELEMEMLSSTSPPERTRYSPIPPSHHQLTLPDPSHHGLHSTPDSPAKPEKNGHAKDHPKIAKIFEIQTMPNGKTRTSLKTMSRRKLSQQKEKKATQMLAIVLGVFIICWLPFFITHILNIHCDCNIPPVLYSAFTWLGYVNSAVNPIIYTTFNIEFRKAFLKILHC
Sequence of Muscarinic acetylcholine receptor M1 (Homo sapiens) (P11229 whole entry, looked up): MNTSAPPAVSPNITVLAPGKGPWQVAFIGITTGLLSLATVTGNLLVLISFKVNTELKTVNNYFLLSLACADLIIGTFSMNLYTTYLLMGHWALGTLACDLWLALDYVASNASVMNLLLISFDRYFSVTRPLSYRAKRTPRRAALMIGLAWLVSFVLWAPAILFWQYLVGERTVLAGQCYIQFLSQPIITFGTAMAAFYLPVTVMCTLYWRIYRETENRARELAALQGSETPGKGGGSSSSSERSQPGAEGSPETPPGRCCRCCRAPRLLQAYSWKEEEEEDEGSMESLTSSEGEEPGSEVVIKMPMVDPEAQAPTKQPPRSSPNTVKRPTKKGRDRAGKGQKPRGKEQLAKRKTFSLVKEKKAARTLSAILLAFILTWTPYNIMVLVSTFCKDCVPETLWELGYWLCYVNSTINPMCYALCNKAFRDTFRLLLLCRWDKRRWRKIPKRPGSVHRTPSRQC
Sequence of Beta-2 adrenergic receptor (Homo sapiens) (P07550 whole entry, looked up): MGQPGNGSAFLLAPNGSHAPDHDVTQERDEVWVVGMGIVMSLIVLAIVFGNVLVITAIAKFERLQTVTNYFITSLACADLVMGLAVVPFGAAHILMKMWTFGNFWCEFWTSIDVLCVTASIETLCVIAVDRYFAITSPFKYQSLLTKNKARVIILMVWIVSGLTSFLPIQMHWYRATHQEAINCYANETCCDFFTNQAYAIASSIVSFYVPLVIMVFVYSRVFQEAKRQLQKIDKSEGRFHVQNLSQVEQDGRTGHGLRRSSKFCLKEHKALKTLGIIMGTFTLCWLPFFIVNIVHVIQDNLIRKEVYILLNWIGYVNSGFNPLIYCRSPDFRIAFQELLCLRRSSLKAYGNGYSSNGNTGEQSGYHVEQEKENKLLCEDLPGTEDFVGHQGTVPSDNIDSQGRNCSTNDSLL
Sequence of 5-hydroxytryptamine receptor 2A (Homo sapiens) (P28223 whole entry, looked up): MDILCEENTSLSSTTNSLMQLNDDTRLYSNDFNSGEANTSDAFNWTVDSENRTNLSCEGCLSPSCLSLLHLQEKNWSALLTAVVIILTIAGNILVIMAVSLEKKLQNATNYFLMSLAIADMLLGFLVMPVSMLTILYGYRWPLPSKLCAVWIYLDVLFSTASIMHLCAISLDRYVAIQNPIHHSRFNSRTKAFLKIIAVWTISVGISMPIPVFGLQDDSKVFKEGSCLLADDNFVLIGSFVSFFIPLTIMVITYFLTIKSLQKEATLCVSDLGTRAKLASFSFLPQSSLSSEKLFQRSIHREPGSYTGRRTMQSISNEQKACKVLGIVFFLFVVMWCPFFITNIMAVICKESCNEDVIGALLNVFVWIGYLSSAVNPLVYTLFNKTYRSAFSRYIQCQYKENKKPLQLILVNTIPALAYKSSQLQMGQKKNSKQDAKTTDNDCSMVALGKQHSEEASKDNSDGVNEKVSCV

As to `Cc1cccc(N(C)C(=S)Oc2ccc3c(c2)C2CCC3C2)c1` (stereo not given), the Potency result in assay [1], in [2], in assay [3], in assay [4], in assay [5] and in [6] was “inactive” each time. Further, the Potency entry in assay [7], in assay [9], in assay [10], in assay [11], in assay [12] and in assay [13] was “inactive” throughout. Further, the Potency result in assay [14], in assay [15] and in assay [16] was “inactive” in each case. The Potency in [8] is 1630 nM (active).
In the case of `CN(C)CCC(c1ccc(Cl)cc1)c1ccccn1` (stereo not given), the Potency entry in assay [1], in assay [2], in assay [3], in assay [6], in assay [17] and in assay [12] was “inactive” throughout. Moreover, the Potency entry in assay [13], in [14], in assay [15] and in [16] was “inactive” throughout.
As for `CCCCc1cc2ccccc2c(OCCN(C)C)n1`, the Potency entry in assay [1], in [2], in [18], in assay [19], in [4] and in assay [5] was “inactive” in each case. Moreover, the Potency result in [7], in assay [8], in assay [9], in assay [11], in assay [17] and in assay [12] was “inactive” in each case. In [15], the Potency result is “inactive”.
As for `N#CCCOCCOCCC#N`, the Potency entry in assay [1], in assay [2], in [3], in [4], in [5] and in [6] was “inactive” in each case. The Potency result in [8], in assay [9], in assay [10], in [11], in assay [17] and in assay [12] was “inactive” throughout. Besides, the Potency entry in assay [14], in assay [15] and in [16] was “inactive” each time.
Regarding `CS(=O)(=O)Nc1ccc([N+](=O)[O-])cc1Oc1ccccc1`, the Potency result in [1], in assay [2], in [3], in assay [18], in assay [19] and in assay [4] was “inactive” each time. Besides, the Potency entry in assay [5], in [7], in assay [17], in assay [13], in assay [15] and in assay [16] was “inactive” each time.
For `CC(=O)Nc1cccc(N)c1`, the Potency result in assay [1], in assay [2], in assay [3], in assay [18], in [19] and in [4] was “inactive” throughout. Moreover, the Potency entry in [7], in assay [9], in assay [10], in [11], in assay [17] and in assay [13] was “inactive” each time. Further, the Potency entry in assay [15] and in assay [16] was “inactive” each time.
For the molecule `CC(O)CN` (stereo not given), the Potency result in assay [1], in [2], in assay [3], in assay [4], in [5] and in assay [6] was “inactive” in each case. The Potency entry in assay [8], in assay [9], in assay [10], in assay [17], in [12] and in assay [13] was “inactive” throughout. Moreover, the Potency result in assay [14], in [15] and in assay [16] was “inactive” throughout.
For the molecule `COC(=O)[C@]1(C)CCC[C@@]2(C)[C@H]1CC=C1C=C(C(C)C)CC[C@@H]12`, the Potency result in [1], in assay [2], in assay [18], in assay [19], in assay [4] and in assay [6] was “inactive” in each case. The Potency result in assay [7], in assay [8], in assay [10], in assay [11], in assay [17] and in assay [13] was “inactive” in each case. The Potency result in assay [14], in assay [15] and in assay [16] was “inactive” each time.
In the case of `CC(CC=O)c1ccccc1` (stereo not given), the Potency entry in assay [1], in [2], in [3], in [19], in [5] and in assay [6] was “inactive” in each case. In addition, the Potency result in [7], in assay [8], in assay [9], in assay [10], in assay [11] and in [12] was “inactive” throughout. In addition, the Potency result in assay [13], in assay [14], in assay [15] and in assay [16] was “inactive” each time.
In the case of `CCCCCCCCCCOC(=O)c1ccccc1C(=O)OCCCCCCCC`, the Potency result in [1], in assay [2], in assay [18], in [19], in assay [5] and in assay [6] was “inactive” each time. Besides, the Potency result in [7], in [8], in assay [10], in [11], in assay [17] and in assay [12] was “inactive” in each case. For the same molecule, the Potency entry in assay [13], in [15] and in assay [16] was “inactive” throughout.
For `CC[N+](CC)(CC)CCOC(=O)C(C1CCCC1)C1CCCC1`, the Potency entry in [1], in [2], in assay [3], in assay [4], in assay [5] and in assay [6] was “inactive” throughout. Further, the Potency entry in assay [8], in [9], in assay [11], in assay [13], in assay [14] and in assay [15] was “inactive” throughout. Also, the Potency entry in [16] was “inactive”. Besides, the Potency in assay [10] is 1.6 nM (active).
